# Results reported in paper PMC4336329 (PLoS ONE, 2015).
# Screen size: about 310,000 compounds; about 14,000 (4.5%) showed an effect of 50% or more. The effect is printed as a negative number. The full list was thinned out, with strong results kept by preference.
# Target: human ether-à-go-go-related gene (hERG) potassium channel (human, UniProt Q12809)
# Assay: primary screen, population patch clamp on CHO cells stably expressing hERG; higher = less effect of the substance
# 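Also: peak tail current of the secondary pulse compared with the same well before compound.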
# Sequence of human ether-à-go-go-related gene (hERG) potassium channel (Q12809 whole entry, looked up): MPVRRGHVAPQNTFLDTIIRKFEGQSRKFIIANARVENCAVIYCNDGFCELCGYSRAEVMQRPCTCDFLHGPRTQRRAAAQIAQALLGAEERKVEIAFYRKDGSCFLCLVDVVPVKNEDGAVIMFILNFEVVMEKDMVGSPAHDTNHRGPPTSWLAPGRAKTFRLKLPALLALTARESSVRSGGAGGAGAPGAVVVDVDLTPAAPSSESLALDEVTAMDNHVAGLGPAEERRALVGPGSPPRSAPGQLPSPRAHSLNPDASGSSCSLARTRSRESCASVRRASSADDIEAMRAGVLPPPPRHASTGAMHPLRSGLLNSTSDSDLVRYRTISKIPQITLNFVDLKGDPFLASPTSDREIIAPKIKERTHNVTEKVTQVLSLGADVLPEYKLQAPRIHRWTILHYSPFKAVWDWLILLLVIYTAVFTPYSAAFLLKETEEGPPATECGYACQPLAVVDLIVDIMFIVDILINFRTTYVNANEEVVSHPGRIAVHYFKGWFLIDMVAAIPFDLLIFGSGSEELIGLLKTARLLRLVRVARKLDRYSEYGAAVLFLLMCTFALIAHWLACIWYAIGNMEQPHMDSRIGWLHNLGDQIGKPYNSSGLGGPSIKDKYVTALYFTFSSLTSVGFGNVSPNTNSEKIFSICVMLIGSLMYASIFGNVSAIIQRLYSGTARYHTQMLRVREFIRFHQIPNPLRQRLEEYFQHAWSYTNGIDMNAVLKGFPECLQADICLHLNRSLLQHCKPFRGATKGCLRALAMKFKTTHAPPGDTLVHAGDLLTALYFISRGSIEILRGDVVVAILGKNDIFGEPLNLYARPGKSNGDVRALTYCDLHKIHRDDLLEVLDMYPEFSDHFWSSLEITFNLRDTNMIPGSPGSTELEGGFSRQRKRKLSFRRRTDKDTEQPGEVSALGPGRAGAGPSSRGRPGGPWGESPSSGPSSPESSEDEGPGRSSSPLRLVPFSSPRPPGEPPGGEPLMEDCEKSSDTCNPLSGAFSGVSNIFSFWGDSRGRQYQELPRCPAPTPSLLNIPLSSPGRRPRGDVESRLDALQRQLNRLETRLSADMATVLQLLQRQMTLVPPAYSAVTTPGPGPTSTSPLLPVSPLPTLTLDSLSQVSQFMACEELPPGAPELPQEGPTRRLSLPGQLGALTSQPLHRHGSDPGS
row,Structure (SMILES),"hERG current change (%, negative = inhibition) at 10uM [%]"
1,COc1ccc(CNC(=O)CCc2ccc(S(=O)(=O)N3CCCCCC3)cc2)cc1,-54.9
2,CC(=O)Nc1ccc(S(=O)(=O)Nc2nc3ccccc3nc2Nc2ccccc2)cc1,10.3
3,O=C(c1cncc(Br)c1)N1CCN(c2ccc(N3CCOCC3)nn2)CC1,-2.06
4,O=C(c1cccc(Cl)c1)N1CCN(C(=O)c2ccco2)CC1,-8.43
5,CC1Cc2ccccc2N1C(=O)COC(=O)c1ccc(Br)o1 (centres unmarked),8.05
6,CN1CCN(CCOCCOc2c(Cl)cc(Cl)cc2Cl)CC1.O=C(O)C(=O)O,-26.9
7,O=C(/C=C/c1ccc(Cl)cc1Cl)N1CCN(c2ccccc2[N+](=O)[O-])CC1,-72.7
8,CCOC(=O)N1CCC(n2c(SCC(=O)NCc3ccccc3)nc3ccccc3c2=O)CC1,-46.6
9,O=C(Nc1cccc(Cl)c1N1CCOCC1)c1ccc(Br)o1,6.64
10,CCOc1ccc(NC(=O)CN(C)C(=O)c2cccnc2Sc2ccc(C)c(C)c2)cc1OCC,0.0885
11,COc1cccc(CNC(=O)CC2C(=O)NCCN2CCCc2ccccc2)c1 (centres unmarked),-6.17
12,CCOC(=O)C1(Cc2ccccc2C(F)(F)F)CCN(C2CCC2)CC1,-36.6
13,CC(NS(=O)(=O)c1ccc(CCC(=O)NCc2cccnc2)cc1)c1ccccc1 (centres unmarked),-1.35
14,O=C(Nc1nc(-c2ccc(F)cc2)cs1)C1CCCO1 (centres unmarked),-6.67
15,COc1ccc(/C=C(/NC(=O)c2ccccc2)C(=O)N2CCCCC2)cc1,-1.39
16,Cn1c(N2CCN(S(=O)(=O)c3ccc(Cl)cc3)CC2)nc2ccccc21,-34
17,COc1cc(-c2nc(CN3CCN(CC(C)C)C(=O)[C@@H]3C)c(C)o2)ccc1F,-14.2
18,Cc1cccc(Cl)c1NC(=S)NCCc1ccccn1,11.9
19,Cc1cccc(-c2noc(-c3ccc4c(c3)OCO4)n2)c1,7.53
20,COc1ccc(Br)c(C(=O)N2CCN(S(=O)(=O)/C=C/c3ccccc3)CC2)c1,-58.8
21,CCOc1ccc(C(=O)C(C)OC(=O)CN2C(=O)NC(C)(C)C2=O)cc1 (centres unmarked),-7.23

row,Structure (SMILES),"hERG current change (%, negative = inhibition) at 10uM [%]"
1,COc1ccc(C2/C=C\CN(C(=O)c3ccccc3)[C@H](Cc3ccccc3)C(=O)N2Cc2ccc(F)cc2)cc1 (some centres unmarked),17
2,COc1ccc(/C=N/n2cnc3c([nH]c4ccccc43)c2=O)cc1CO,11.2
3,Fc1ccccc1CNc1nc(-c2cccnc2)nc2ccccc12,17.8
4,CC(C)(C)OC(=O)c1c(N)n(Cc2ccco2)c2nc3ccccc3nc12,-5.55
5,COC(=O)c1ccc(-n2c(C)cc(C(=O)CSc3cccc[n+]3[O-])c2C)cc1,21.2
6,O=C(NCC1CCCN1S(=O)(=O)c1cccs1)c1cccc([N+](=O)[O-])c1 (centres unmarked),-24.5
7,COc1ccc(OCC(=O)Nc2ccc3c(c2)nc(CN2CCCC2)n3C)cc1,-26.9
8,Cc1ccc(NC(=O)CN2CCC(C(=O)c3ccc4c(c3)OCCO4)CC2)cc1,-44.7
9,CC(C)OP(=O)(OC(C)C)/C(C=O)=N\Nc1ccc([N+](=O)[O-])cc1,-55.1
10,Cl.Oc1ccc2c3c1O[C@H]1c4[nH]c5ccccc5c4C[C@@]4(O)[C@@H](C2)N(CC2CC2)CC[C@]314,-63
11,Cc1ccc(/C(N)=N/OC(=O)c2ccc3ccccc3c2)cc1,0.62
12,CCCCn1cnc2c(c(-c3ccccc3)c(-c3ccccc3)n2Cc2ccco2)c1=N,-75.1
13,Cc1cccn2c(=O)c3cc(C(=O)NCC4CCCO4)c(=N)n(C4CCCC4)c3nc12 (centres unmarked),-74.8
14,COCCN(CC(=O)Nc1cccc(C)c1C)C(=O)c1cc(-c2cccs2)nn1-c1ccccc1,1.14
15,CSc1nc(N2CCOCC2)c2c3c(sc2n1)CCCC3,-2.32
16,COc1ccc(CN2CCC(CNC(=O)NC3CCCCC3)CC2)cc1,-67.7
17,N#C/C(=C\N1CCCCC1)S(=O)(=O)c1ccc(Cl)cc1,15.6
18,CCOc1cc(/C=C/c2cccc[n+]2C)ccc1O.[I-],24.7
19,O=C1NC2=C(CCc3ccccc32)C(c2ccccc2)N1 (centres unmarked),-20.8
20,CCC(=O)NCCNc1nc2cc(C)cc(C)c2cc1C#N,58.1
